# According to PubChem BioAssay (NCI):
# Compounds without any hit were thinned out: in the full panel of roughly 83,000, 20% have a hit.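 Growth was measured after 48 h exposure to one concentration of compound in 96-well plates. Values under 10 count as active.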 The source made the active and inactive calls.
# Experiments:
# Test in all cases: NCI-60 one-dose screen, 48 h (100 = growth as untreated, 0 = no growth, -100 = all killed)
# Conditions in all cases: 10 µM
# [1] = system: SR leukemia
# [2] = system: RPMI-8226 leukemia
# [3] = system: OVCAR-8 ovarian
# [4] = system: OVCAR-5 ovarian
# [5] = system: OVCAR-4 ovarian
# [6] = system: SK-OV-3 ovarian
# [7] = system: IGROV1 ovarian
# [8] = system: OVCAR-3 ovarian
# [9] = system: HS 578T breast
# [10] = system: NCI/ADR-RES ovarian
# [11] = system: T-47D breast
# [12] = system: BT-549 breast
# [13] = system: MDA-MB-435 melanoma
# [14] = system: SW-620 colon
# [15] = system: MCF7 breast
# [16] = system: HCT-116 colon
# [17] = system: HCC-2998 colon
# [18] = system: KM12 colon
Compound,growth [1],growth [2],growth [3],growth [4],growth [5],growth [6],growth [7],growth [8],growth [9],growth [10],growth [11],growth [12],growth [13],growth [14],growth [15],growth [16],growth [17],growth [18]
CS(=O)(=O)Nc1ccc(Nc2c3ccccc3nc3cc(Cl)ccc23)cc1,7.92% (active),41.3% (inactive),25.5% (inactive),63.1% (inactive),56.7% (inactive),42.6% (inactive),29.8% (inactive),56.3% (inactive),81.8% (inactive),44.8% (inactive),26.9% (inactive),52.4% (inactive),54.1% (inactive),30.4% (inactive),18.6% (inactive),16.5% (inactive),42.6% (inactive),48.2% (inactive)
CCCCCCCCCCCCCC[n+]1ccccc1,-22.6% (active),-57% (active),-68.7% (active),5.24% (active),-6.58% (active),-0.0653% (active),-60.4% (active),-51.2% (active),-12.6% (active),73.3% (inactive),12.7% (inactive),-42.4% (active),-87.6% (active),2.31% (active),2.73% (active),-44.3% (active),-72.1% (active),-86.1% (active)
COc1ccc(-c2nsc3c2NC(=O)CC3c2cccc(Cl)c2)cc1 (stereo not drawn),7.99% (active),12.4% (inactive),33.7% (inactive),32.8% (inactive),53.2% (inactive),3.46% (active),39.2% (inactive),11.4% (inactive),37.6% (inactive),15.7% (inactive),35.3% (inactive),36.5% (inactive),-12.2% (active),25.7% (inactive),17% (inactive),23.8% (inactive),43.5% (inactive),34.6% (inactive)
CC(Oc1ccc(Cl)cc1)c1ccccc1 (stereo not drawn),99.1% (inactive),101% (inactive),110% (inactive),103% (inactive),103% (inactive),103% (inactive),96% (inactive),107% (inactive),104% (inactive),103% (inactive),95.7% (inactive),114% (inactive),101% (inactive),96.4% (inactive),102% (inactive),98.9% (inactive),115% (inactive),103% (inactive)
COCCOC(=O)NC(=O)Nc1ccc(C(=O)c2ccc(Cl)cc2)cc1,22.2% (inactive),19.2% (inactive),40.4% (inactive),90.7% (inactive),56.9% (inactive),27.2% (inactive),51.3% (inactive),6.85% (active),32% (inactive),18.9% (inactive),16.5% (inactive),37.8% (inactive),6.97% (active),30.4% (inactive),19.5% (inactive),30.5% (inactive),47.3% (inactive),29% (inactive)
CN1CCN(c2nc(-c3cccnc3)nc3sc4c(c23)CCCCCC4)CC1,34.2% (inactive),80.6% (inactive),95.1% (inactive),104% (inactive),80.8% (inactive),97.2% (inactive),102% (inactive),95.8% (inactive),85.3% (inactive),89.3% (inactive),77.4% (inactive),95.3% (inactive),98.4% (inactive),102% (inactive),88.2% (inactive),85.3% (inactive),56.7% (inactive),100% (inactive)
COc1ccc(C2=NNC(c3sc(Cl)nc3Cl)C2)cc1 (stereo not drawn),2.77% (active),81% (inactive),70.3% (inactive),123% (inactive),80.5% (inactive),90% (inactive),63.3% (inactive),61.9% (inactive),114% (inactive),105% (inactive),27.9% (inactive),53.3% (inactive),80% (inactive),29.1% (inactive),40.8% (inactive),28% (inactive),72.1% (inactive),79.5% (inactive)
COc1cc(OC)cc(N2CCN(C(=O)Nc3nc4cc(F)ccc4nc3OC)CC2)c1,8.23% (active),22.7% (inactive),12.7% (inactive),49% (inactive),44% (inactive),14.4% (inactive),17.6% (inactive),-11.8% (active),37.6% (inactive),-2.42% (active),70.4% (inactive),24.4% (inactive),-31.9% (active),22% (inactive),23.4% (inactive),0.21% (active),21.4% (inactive),13.7% (inactive)
COc1ccc(-c2nc(-c3ccccc3)c(-c3ccccc3)[nH]2)cc1OC1CCCC1,41.9% (inactive),56.6% (inactive),74.9% (inactive),82.7% (inactive),81.6% (inactive),89.3% (inactive),105% (inactive),81.4% (inactive),86.5% (inactive),79.5% (inactive),35.1% (inactive),81.9% (inactive),78.9% (inactive),82.6% (inactive),78.7% (inactive),73.6% (inactive),69.7% (inactive),43.5% (inactive)
CC(C)OP(=O)(O)c1ncc(-c2ccc(C(F)(F)F)cc2)c(NC2CCCCCC2)n1,86.3% (inactive),8.81% (active),52.3% (inactive),84.6% (inactive),52% (inactive),85.2% (inactive),62.4% (inactive),12.1% (inactive),81.7% (inactive),97.5% (inactive),41.7% (inactive),86.6% (inactive),62.7% (inactive),54.7% (inactive),51.1% (inactive),53.1% (inactive),89.8% (inactive),48% (inactive)
COC(=O)[C@]12CC[C@@H](C)[C@H](C)[C@@H]1C1=CC[C@@H]3[C@@]4(C)C/C(=N\O)[C@H](O)[C@@]5(C)COC(=C45)C[C@@]3(C)[C@]1(C)CC2,-39.2% (active),-41% (active),-78.3% (active),-75.4% (active),-79.1% (active),-91.9% (active),-58.4% (active),-98.1% (active),-33.6% (active),-62.5% (active),-84.6% (active),-79.8% (active),-84% (active),-64.5% (active),-71.1% (active),-84.8% (active),-89.4% (active),-80.9% (active)
CCCCCCCCCCSC(=N)N (tested in a mixture with another compound),-26.7% (active),38% (inactive),81.6% (inactive),101% (inactive),90% (inactive),85.9% (inactive),68% (inactive),76.1% (inactive),81.9% (inactive),82.5% (inactive),28% (inactive),75% (inactive),79.6% (inactive),38.6% (inactive),36.6% (inactive),55.6% (inactive),-57.9% (active),45.3% (inactive)
NC1CCC(Nc2nc(NCc3ccc(-c4ccco4)nc3)c3ncn(C4CCCC4)c3n2)CC1 (stereo not drawn),-3.17% (active),-18.3% (active),11.8% (inactive),25.1% (inactive),2.67% (active),-0.9% (active),8.71% (active),1.37% (active),10.7% (inactive),79.5% (inactive),-11.3% (active),-25.7% (active),11.4% (inactive),7.93% (active),1.09% (active),3.79% (active),-19% (active),4.05% (active)
Cc1ccc(S(=O)(=O)N2CCc3ccccc3CC2)cc1,84.8% (inactive),42.3% (inactive),79.2% (inactive),94.3% (inactive),44.8% (inactive),96.3% (inactive),104% (inactive),103% (inactive),109% (inactive),69.8% (inactive),63.1% (inactive),64.7% (inactive),101% (inactive),97.6% (inactive),60.7% (inactive),68.5% (inactive),91% (inactive),94.3% (inactive)
O=NN(CCCl)C(=O)Nc1ccc(NC(=O)N(CCCl)N=O)cc1,2.28% (active),100% (inactive),93% (inactive),95.2% (inactive),93.7% (inactive),105% (inactive),85.9% (inactive),111% (inactive),104% (inactive),98.7% (inactive),102% (inactive),85.2% (inactive),90.3% (inactive),66.1% (inactive),86.4% (inactive),100% (inactive),105% (inactive),103% (inactive)
CCCCCCCCCCCCCCCC(=O)N1CCN(C)CC1,-3.08% (active),71% (inactive),86.3% (inactive),86.3% (inactive),87.6% (inactive),84.9% (inactive),52.3% (inactive),86.8% (inactive),90.1% (inactive),90.3% (inactive),74.3% (inactive),83.1% (inactive),59.8% (inactive),90% (inactive),85% (inactive),57.3% (inactive),81.8% (inactive),76.2% (inactive)
